The values that follow come from PubChem BioAssay (Tox21).

Results filed as inconclusive are left out. Entries that show only a call come without a potency. Calls of active or inactive are those of the source. Calls come from the whole dose curve.
Potency is the fitted concentration of half-maximal effect.

A short description of this assay: qHTS assay to identify small molecule antagonists of the estrogen receptor alpha (ER-alpha) signaling pathway using the BG1 cell line (AID 743080).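 Note: BG1 cells stimulated with 17beta-estradiol alongside compound; nearly all actives have a fitted effect of over 25% in size.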 Conditions: BG1Luc4E2 ERE-luciferase antagonist mode, luminescence; series mostly up to 70.3 µM. An excerpt: National Center for Advancing Translational Sciences [NCATS]
NIH Chemical Genomics Center [NCGC]
U.S. Environmental Protection Agency [EPA]
National Institutes of Environmental Health Sciences [NIEHS]
National Toxicology Program [NTP]
U.S. Food and Drug Administration [FDA]
Estrogen receptor (ER), a nuclear hormone receptor, plays an important role in development, metabolic homeostasis and reproduction. Endocrine disrupting chemicals (EDCs) and their interactions with steroid hormone receptors like ER causes disruption of normal endocrine function. Therefore, it is important to understand the effect of environmental chemicals on the ER signaling pathway. To identify ER antagonists, BG1-Luc-4E2 cell line (provided by Dr. Michael Denison from University of California) has been used to screen the Tox21 10K compound library. BG1Luc4E2 cell line endogenously expresses full-length ER-alpha and is stably transfected with a plasmid containing four estrogen responsive elements (ERE) upstream of a luciferase reporter gene.
Tox21 Assay Protocol Summary:
BG1-Luc-4E2 cells were cultured in phenol red free assay medium containing 10% charcoal stripped FBS for 5 days before the assay was performed. The cells were dispensed at 4,000 cells/4 uL of assay medium per well into white wall/solid-bottom 1536-well plates using a Multidrop Combi (ThermoFisher Scientific, Waltham, MA) dispenser. The assay plates were incubated at a 37C and 5% CO2 for 24 h, and then 23 nL of compounds dissolved in DMSO, positive controls or DMSO only was transferred to the assay plate using a Pintool station (Kalypsys, San Diego, CA), followed by addition of 1 uL of 17beta-estradiol in assay medium using a Flying Reagent Dispenser (Aurora Discovery, San Diego, CA). After the plates were incubated at 37 C and 5% CO2 for 21.5 h, 1 uL of CellTiter-Fluor reagent (Promega, Madison, WI) of measuring cytotoxicity was added using Flying Reagent Dispenser (FRD) to each well. The assay plates were incubated at 37 C and 5% CO2 for additional 30 min and the fluorescence intensity was quantified by a ViewLux plate reader (PerkinElmer, Shelton, CT). For measuring luciferase reporter gene activity, 4 uL of ONE-Glo reagent (Promega) was added to each plate using an FRD and luminescence was quantified by a ViewLux plate reader after 30 min incubation at room temperature.
(Quantitative high-throughput screening tests each substance at several concentrations.)
Regarding `COC([CH2][Hg])CNC(=O)c1ccccc1OCC(=O)O` (stereo not given), the Potency result was “inactive”. The same measure for `CC(=O)O[C@H]1CC[C@H]2[C@@H]3CCC4=CC(=O)CCC4=C3C=C[C@]12C`: “inactive”; for `C[C@@H]([C@H](O)c1ccccc1)N(C)C`: “inactive”. `C/C=C(\CC)C(=O)NC(N)=O`: the Potency result was “inactive”. For the compound `[2H]C([2H])([2H])[C@H](N)Cc1ccccc1`, the Potency result was “inactive”.

Take `CC(N)Cc1ccc(O)cc1` (stereo not given): the Potency result is “inactive”. As for `ClC1=C(Cl)[C@]2(Cl)[C@@H]3[C@@H](Cl)[C@H]4O[C@H]4[C@@H]3C1(Cl)C2(Cl)Cl`, the Potency result is “inactive”.

Regarding `NCC[C@H](O)C(=O)N[C@@H]1C[C@H](N)[C@@H](O[C@H]2O[C@H](CN)[C@@H](O)[C@H](O)[C@H]2N)[C@H](O[C@@H]2O[C@H](CO)[C@@H](O)[C@H]2O)[C@H]1O`, the Potency entry is “inactive”. The same measure for `C[C@H]1CC[C@]2(NC1)O[C@H]1C[C@H]3[C@@H]4CC[C@H]5C[C@@H](O)CC[C@]5(C)[C@H]4CC[C@]3(C)[C@H]1[C@@H]2C`: “inactive”; for `C[C@@H](N)C(=O)c1ccccc1`: “inactive”; for `CN1CC[C@@]23CCCC[C@@H]2[C@@H]1Cc1ccc(O)cc13`: “inactive”. The same measure for `C=CCC1([C@@H](C)CCC)C(=O)NC(=O)NC1=O`: “inactive”. The same measure for `CC(C)NC(C)Cc1ccc(I)cc1` (stereo not given): “inactive”. As to `O=P1(N(CCCl)CCCl)NC(OO)CCO1` (stereo not given), the Potency entry was “inactive”. For `COc1cc(C[C@H](C)N)c(OC)cc1C`, the Potency result was “inactive”.

On to `O=C1OC2(c3cc(Br)c(O)cc3Oc3c2cc(Br)c(O)[c]3[Hg])c2ccccc21` (stereo not given), for which the Potency entry was “inactive”.

With `COC(=O)[C@H]1[C@@H](OC(=O)c2ccccc2)C[C@@H]2CC[C@H]1N2C`, the Potency entry is “inactive”. The same measure for `NCC(O)c1cccc(O)c1` (stereo not given): “inactive”; for `CN[C@@]1(c2ccccc2Cl)CCCCC1=O`: “inactive”; for `CCCCc1ccc(C(=O)O)nc1`: “inactive”.

For the compound `Cc1nnc2n1-c1sc(Br)cc1C(c1ccccc1Cl)=NC2`, the Potency is 11.9 µM (active).

Consider `COC(COC(N)=O)C1=C(N2CC2)C(=O)C(C)=C(N2CC2)C1=O` (stereo not given), for which the Potency is 0.531 µM (active). The same measure for `CCC1(c2cnc[nH]2)Cc2ccccc2C1`: “inactive”; for `CCCCNC(C)(C)[P+](=O)O`: “inactive”; for `CCNCC(O)c1cccc(O)c1` (stereo not given): “inactive”.

In the case of `CCC1(CC)C(=O)NC(=O)N(C)C1=O`, the Potency entry was “inactive”. The same measure for `c1ccc(C2(N3CCCC3)CCCCC2)cc1`: “inactive”. The same measure for `CN1[C@H]2CC[C@@H]1[C@@H](C(=O)O)[C@@H](OC(=O)c1ccccc1)C2`: “inactive”; for `O=C(C[C@@H]1NCCC[C@H]1O)Cn1cnc2cc(Br)c(Cl)cc2c1=O`: “inactive”.

As for `C1CN(P2(N3CC3)=NP(N3CC3)(N3CC3)=NP(N3CC3)(N3CC3)=N2)CCO1` (stereo not given), the Potency entry was “inactive”.

Take `O=C1CN=C(c2ccccc2)c2cc(Cl)ccc2N1`: the Potency entry is “inactive”.

Regarding `OCC(c1ccc(Cl)cc1)c1ccc(Cl)cc1`, the Potency was 68.6 µM (active). The same measure for `C[C@@H]1[C@H](O)[C@@H](C)/C=C/C=C/CC/C=C/C=C/C=C/C=C/[C@H](O[C@H]2O[C@@H](C)[C@H](O)[C@@H](N)[C@H]2O)CC2O[C@](O)(C[C@@H](O)[C@H](O)CC[C@@H](O)C[C@@H](O)C[C@@H](O)CC(=O)O[C@H]1C)C[C@H](O)[C@H]2C(=O)O`: “inactive”; for `CCNC1(c2cccs2)CCCCC1=O` (stereo not given): “inactive”; for `C[N+]1([O-])[C@@H]2CC(OC(=O)[C@H](CO)c3ccccc3)C[C@H]1[C@@H]1O[C@@H]12` (stereo not given in full): “inactive”. For the compound `CCN(CC)CCO[C@H]1CC[C@@]2(C)C(=CC[C@@H]3[C@@H]2CC[C@]2(C)C(=O)CC[C@@H]32)C1`, the Potency result was “inactive”. The same measure for `CCCC(C)C1(CC)C(=O)NC(=O)NC1=O` (stereo not given): “inactive”; for `CC(=O)OC1CN2CCC1CC2` (stereo not given): “inactive”; for `CNC(=O)OCC[N+](C)(C)C`: “inactive”.

Regarding `Clc1ccc2c(c1)C(c1ccccc1)=NCc1nncn1-2`, the Potency result is “inactive”.
